PubChem BioAssay AID624305 (National Center for Advancing Translational Sciences (NCATS), 2012)
Records with an inconclusive call do not appear. Calls of active or inactive are those of the source. Calls follow the shape of the dose curve; as a rule, active = well fitted activation curve with a large enough effect; inconclusive = small, poorly fitted or top-dose-only effect; inactive = no such curve, though single readings can be large or run the other way.

assay: qHTS assay for re-activators of p53 using a Luc reporter: Hit Validation; settings: p53-responsive luciferase reporter cells, luminescence, H1299 line expressing heat-sensitive Ala138Val p53; series mostly up to 46.1 µM; activation: at the top concentration; also: nearly all actives have a fitted effect of over 75% in size; as to activation: 0% is about no effect
How it was run: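 H1299 (p53-null) cells stably carrying p53-A138V and a BP100-luciferase reporter, 1000 cells/well, treated 24 h at 37 deg C. Compounds at several concentrations, 1:5 dilution; nocodazole control; luminescence read after 10 min with detection reagent.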
Potency is read from the fitted curve at half-maximal effect.

| SMILES | activation | Potency |
| --- | --- | --- |
| Cc1ccc(OCCN2CCOCC2)cc1C | 23.4% (inactive) |  |
| Brc1c(CSc2nc3ccccc3s2)nc2ncccn12 |  | 9.2 µM (active) |
| Clc1ccc(OCc2nc(-c3ccncc3)no2)c(Cl)c1 |  | 8.2 µM (active) |
| CC(=O)N1CCN(C(=O)COC(=O)COc2c(C)cc(C)cc2C)CC1 | 16.7% (inactive) |  |
| Cc1ccc(-c2cc3nc(C)cc(NCc4ccco4)n3n2)cc1 |  | 7.31 µM (active) |
| Clc1ccc(OCc2nc(-c3ccccn3)no2)c(Br)c1 |  | 1.03 µM (active) |
| O=C(NC(=S)NC1CCCCC1)c1ccccc1[N+](=O)[O-] | -10.9% (inactive) |  |
| CCC(Sc1nc2ccccc2c(=O)n1CCN1CCOCC1)C(=O)NCc1cccnc1 (stereo not given) | -24.5% (inactive) |  |
| Cc1c(C(=O)N(C)c2ccccc2Cl)cnn1-c1ccccc1 | 0.521% (inactive) |  |
| CN(CC(=O)Nc1ccc(Cl)c(Cl)c1)C(=O)C1CCCC1 | -22.4% (inactive) |  |
| O=C(Nc1ccc(Cl)cc1C(F)(F)F)c1ccccc1 | 33.9% (inactive) |  |
| O=C(CSc1nnc(-c2ccc(F)cc2)c2ccccc12)Nc1ccccc1 | 30.7% (inactive) |  |
| CCCN1C(=O)SC(CC(=O)Nc2ccccc2C)C1=O (stereo not given) | 12.4% [at 9.22 µM] (inactive) |  |
| COc1ccc2cc3c(N)nn(C(=O)c4ccc(Cl)c([N+](=O)[O-])c4)c3nc2c1 | -10.9% (inactive) |  |
| COc1ccnc(CSC(N)=Nc2ccccc2OC)c1 | 18.8% (inactive) |  |
| COc1ccc(-n2cc(-c3ccccc3)[nH]c2=S)cc1 |  | 11.6 µM (active) |
| CCCCn1c(/C=N/Nc2nc3ccccc3[nH]2)nc2ccccc21 |  | 23.1 µM (active) |
| CC(=O)c1c(C)[nH]c(C(=O)OCC(=O)c2ccc(C)s2)c1C | 44.3% (inactive) |  |
| CS(=O)(=O)n1nc(-c2ccc(Cl)cc2)nc1SCc1ccccc1 |  | 20.6 µM (active) |
| Cc1ccc(C(=O)N2CC(=O)Nc3ccc(F)cc3C2c2ccc(F)cc2)cc1[N+](=O)[O-] (stereo not given) | -19.3% (inactive) |  |
